Screens as filed in PubChem.
Hits are enriched below; roughly 1.2% of the tested compounds scored in any of these assays.
GSH fluor: compound fluorescence on glutathione beads, profiling panel, artefact control, biophysical, 488/530 nm, flow cytometry. GSH beads flow cytometry, compound fluorescence 488/530 nm; hits give high values. fluorescence (KMESF) at 10 µM. 190,000 compounds, 0.25% hits. AID 1776, 2009; in the data active = fluorescence above about 89;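 note: glutathione beads carrying GST-tagged Bcl family fusion proteins plus one bare bead set; values are compound well signal with DMSO vehicle wells as background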
Avidin fluor: green autofluorescence of compounds with avidin beads – biophysical, 488/530 nm, flow cytometry, artefact control, profiling panel | 220,000 compounds, 0.38% hits | compound fluorescence 488/530 nm; hits give high values | fluorescence (KMESF) at 10 µM; in the data active = fluorescence above about 47
RGS7-Gao reg: RGS7-Galphao binding modulators, primary screen, biochemical, multiplexed bead flow cytometry | Guanine nucleotide-binding protein G(o) subunit alpha (Homo sapiens), P09471 | actives lie on both sides | binding response (% of control), % at 10 µM | 220,000 compounds, 0.35% hits | AID 1439, 2008; in the data active = binding response below about 49% or above about 150%; inconclusive = no clear call, values can overlap the other calls; inactive = in between;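 note: fluorescent Galphao held in activated GDP-AlF4 state binding bead-coupled RGS7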
RGS4-Gao reg: modulators of RGS4 binding to Galphao, primary screen, biochemical, multiplexed bead flow cytometry. Guanine nucleotide-binding protein G(o) subunit alpha (Homo sapiens), P09471. actives lie on both sides. binding response (% of control), % at 10 µM. 220,000 compounds, 0.33% hits. AID 1415, 2008; in the data active = binding response below about 49% or above about 150%; inactive = in between;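 note: fluorescent Galphao activated with aluminum fluoride binding bead-coupled RGS4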
RGS16-Gao HTS: modulators of RGS16 binding to Galphao, primary screen, biochemical, human proteins, multiplexed bead flow cytometry; Regulator of G-protein signaling 16 (Homo sapiens) + Guanine nucleotide-binding protein …; bead-based flow cytometry RGS16-Galphao binding, fluorescence; actives lie on both sides; binding response (% of control), % at 10 µM; 220,000 compounds, 0.38% hits;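 note: Galphao activated by GDP with aluminum fluoride before binding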
RGS8-Gao reg: RGS8-Galphao binding modulators, primary screen, biochemical, multiplexed bead flow cytometry; AID 1423, 2008; actives lie on both sides; 220,000 compounds, 0.34% hits; response (percent of control binding), % at 10 µM; Guanine nucleotide-binding protein G(o) subunit alpha (Homo sapiens), P09471; in the data active = response below about 60% or above about 140%; inactive = in between;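 note: Galphao activated as the GDP aluminium fluoride complex binding bead-coupled RGS8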
RGS4-Gao HTS: modulators of RGS–Galpha-o binding, primary screen, biochemical, multiplexed beads, flow cytometry, RGS4/7/8/16/19. shares compounds with RGS16-Gao HTS. multiplexed bead flow cytometry. RGS4–Galpha-o binding response, % at 10 µM. 1,600 compounds, 99% hits. AID 1504, 2009;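 note: fluorescently labeled Galpha-o bound to GDP with aluminium fluoride binding biotinylated RGS beads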
Biotin-avidin: disruption of biotin probe capture by avidin, counter-screen for RGS protein interaction modulators, biochemical, flow cytometry, bead-based; shares compounds with RGS16-Gao HTS; streptavidin beads, fluorescein-biotin binding; inhibition, % at 10 µM; 1,700 tested, under 10 active;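 active = inhibition above 50%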;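 note: median green fluorescence of gated singlet beads compared with DMSO control wells; 0% = DMSO wells and 100% = complete loss of bead fluorescence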
RGS8-Gao confirm: RGS8-Galphao binding modulators, confirmation, biochemical, multiplexed bead flow cytometry, single concentration | shares compounds with RGS16-Gao HTS | bead-based flow cytometry RGS8-Galphao binding, fluorescence; actives lie on both sides | binding response (% of control), % at 10 µM | 1,700 compounds, 3% hits | AID 1836, 2009; in the data active = binding response below about 72% or above about 130%; inactive = in between;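 note: Galphao activated as GDP AlF4 complex before binding bead RGS8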
RGS7-Gao single: RGS7-Galphao binding modulators, confirmation, biochemical, multiplexed bead flow cytometry, single concentration; bead-based flow cytometry RGS7-Galphao binding; actives lie on both sides; shares compounds with RGS16-Gao HTS; response (percent of control binding), % at 10 µM; AID 1837, 2009; 1,700 compounds, 7.8% hits; in the data active = response below about 75% or above about 130%; inactive = in between;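 note: fluorescent Galphao activated with GDP and aluminum fluoride binding bead-coupled RGS7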
RGS16-Gao conf: modulators of RGS16-Galphao protein binding, confirmation, biochemical, single concentration, multiplexed bead flow cytometry; shares compounds with RGS16-Gao HTS; bead-based flow cytometry; actives lie on both sides; response (% of control binding), % at 10 µM; 1,700 compounds, 4% hits; in the data active = response below about 74% or above about 130%; inactive = in between;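 note: Galphao activated as the GDP aluminium fluoride complex binding bead-coupled RGS16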
RGS4-Gao single: modulators of RGS4-Galphao protein binding, confirmation, biochemical, single concentration, multiplexed bead flow cytometry. actives lie on both sides. binding response (% of control), % at 10 µM. AID 1840, 2009. 1,700 compounds, 4% hits. shares compounds with RGS16-Gao HTS; in the data active = binding response below about 74% or above about 130%; inactive = in between
RGS19-Gao conf: regulators of RGS19-Galphao binding, confirmation, biochemical, single point, multiplexed bead flow cytometry | shares compounds with RGS16-Gao HTS | bead-based flow cytometry RGS19-Galphao binding; actives lie on both sides | response (percent of control binding), % at 10 µM | 1,700 compounds, 5% hits | AID 1841, 2009; in the data active = response below about 50% or above about 160%; inactive = in between;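 note: 100% = no compound control and 0% = blank background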
Active calls of the source: *; i = inactive; u = inconclusive; x = no result shown; [ ] = another dose, or the depositor's remark. Unless noted, the rule behind the calls is not given here.

SMILES	GSH fluor	Avidin fluor	RGS7-Gao reg	RGS4-Gao reg	RGS16-Gao HTS	RGS8-Gao reg	Biotin-avidin	RGS8-Gao confirm	RGS7-Gao single	RGS16-Gao conf	RGS4-Gao single	RGS19-Gao conf	others
Cc1c(NC(=O)c2cccs2)cccc1C(=O)O	28	18	90	92	89	101	x	x	x	x	x	x
N#C/C(=C\c1sc(N2CCOCC2)nc1-c1ccccc1)C(=O)Nc1cccc2ccccc12	12	312*	417*[activator]	141	105	90	x	x	x	x	x	x	RGS4-Gao HTS=141*
COc1ccc2c(c1)CCc1sc(NC(=O)c3ccco3)nc1-2	20	8	99	102	101	100	x	x	x	x	x	x
Cc1nn(-c2cc(N3CCCC3)ccc2[N+](=O)[O-])c(=O)c2ccccc12	33	7	101	95	86	96	x	x	x	x	x	x
CC(=O)CC(C)(C)NC(C)=S	x	8	u	106	102	98	x	x	x	x	x	x
COc1ccc(CNC(=O)c2c(F)c(F)c(F)c(F)c2F)cc1	12	6	51	93	97	58*	0	99	92	100	97	91	RGS4-Gao HTS=93*
Cc1ccnc(NS(=O)(=O)c2ccc3c(c2)CCO3)c1	x	8	u	110	110	106	x	x	x	x	x	x
Oc1ccc(-c2n[nH]c(=S)n2-c2ccc3c(c2)OCCO3)c(O)c1	10	7	93	99	15*	72	0	90	107	94	99	79	RGS4-Gao HTS=99*
CSc1c(C#N)sc(=S)n1-c1ccc(C)cc1	16	10	101	98	91	99	x	x	x	x	x	x
COCC(=O)NC1(c2nnnn2CCOC(=O)Nc2ccc(Cl)cc2)CCCCC1	23	68*	255*[activator]	116	98	101	0	108	115	109	110	106	RGS4-Gao HTS=116*
CCOC(=O)c1ccc(N2C(=O)CC(N3CCN(C/C=C/c4ccccc4)CC3)C2=O)cc1 (stereo not drawn)	66	7	122	134	i	153*[activator]	0	109	108	112	105	115	RGS4-Gao HTS=134*
COc1ccc2occ(C(=O)c3ccccc3)c2c1	13	11	u	100	98	99	x	x	x	x	x	x
